The campaign covered roughly 13,000 compounds. About 3,200 (25%) showed an effect of 50% or more. This is one part of the list.
Test system: P. falciparum stage V gametocytes
Set-up: BacTiter-Glo ATP luminescence viability of purified stage V gametocytes in 384-well plates, per cent inhibition versus DMSO
Conditions: 48 h, 5 µM; inhibitor

Structure (SMILES)	% Inhibition [%]
CCOc1ccc(-c2nonc2NC(=O)CC(C)C)cc1OCC [TCMDC-125196]	42.86
c1ncc(CCNc2nc(Nc3ccc4c(c3)OCO4)nc(NC3CCCC3)n2)[nH]1 [TCMDC-139739]	13.1
NC1CCCN(Cc2cccc(-c3ccc(-c4nc5ccccc5[nH]4)cc3)c2)C1 (stereo not drawn) [TCMDC-133848]	22.08
CC(Cc1ccc(NC(=O)[C@@H](C)NCCc2cccc(Cl)c2)cc1)NCCc1cccc(Cl)c1 (stereo partly shown) [TCMDC-139831]	101.6
O=C(C=Cc1ccc(Cl)c(Cl)c1)NCCCCCN1CCC(c2[nH]nc3ccccc23)CC1 [TCMDC-139402]	-6.391
CCCCCCC(C)c1cc(O)c2c(c1)OC(=O)CC2(CC)c1ccccn1 (stereo not drawn) [TCMDC-131681]	-3.085
O=C(Nc1ccccc1)N(Cc1cccc(-c2ccc(CNCc3ccc4c(c3)OCO4)cc2)c1)C1CCN(Cc2ccccc2)CC1 [TCMDC-140591]	67.97
FC(F)(F)c1ccc2[nH]c(-c3ccc(-c4ccc(CNCc5cnn(-c6ccccc6)n5)cc4)cc3)nc2c1.O=C(O)C(F)(F)F [TCMDC-132970]	-15.1
COc1ccc(CN2CCCN(Cc3cccc(C(=O)Nc4ccc(C(C)(C)C)cc4)c3)CC2)cc1 [TCMDC-135986]	5.589
CCOC(=O)c1ccc(NC(=O)Nc2ccc(-c3cccc(-c4nc5ccccc5[nH]4)c3)cc2)cc1 [TCMDC-133270]	-42.41
CCCN(Cc1nnc(-c2cccs2)o1)C(=O)C1COc2ccccc2O1 (stereo not shown) [TCMDC-125333]	18.28
CCN1CCC(N(Cc2ccc(-c3ccc(C(F)(F)F)cc3)cc2)C(=O)Cn2c(CCc3cccc(F)c3F)cc(=O)c3ccccc32)CC1 [TCMDC-141119]	110.1
O=C(N[C@H]1CCN(Cc2ccc(OCCN3CCNCC3)c3ccccc23)C1)c1ccc(Cl)c(Cl)c1 [TCMDC-140269]	83.44
Cc1nc(-c2cccc(C(=O)NC3CCC(CCN4CCc5ccc(-c6cccnc6)cc5CC4)CC3)c2)no1 (stereo not shown) [TCMDC-140228]	-46.69
Cc1cccc(NC(=O)N(Cc2cc3cc(C)cc(C)c3[nH]c2=O)C2CC2)c1 [TCMDC-123651]	4.214
COc1ccc(CCN(Cc2cccs2)C(=O)c2cc3sccc3n2C)cc1OC [TCMDC-123572]	18.98
NC(=O)C1CCN(Cc2ccc(-c3ccc(-c4nc5cc(F)ccc5[nH]4)cc3)cc2)CC1.O=C(O)C(F)(F)F [TCMDC-132693]	4.411
CN(C)CCNC(=O)[C@H](CC1CCCCC1)NC(=O)c1ccc(O)c(-c2ccc(Cl)c(Cl)c2)c1 [TCMDC-140865]	44.5
CCc1sc(CN(CCCNc2cc(=O)c3ccccc3[nH]2)Cc2sc(CC)c(Br)c2-c2ccsc2)c(-c2ccsc2)c1Br [TCMDC-140753]	49.24
CCCc1cc(C(=O)N[C@@H](Cc2ccccc2)[C@H](O)CNC(C)(C)c2cccc(OC)c2)c(F)c(N2CCCC2=O)c1 [TCMDC-135396]	48.39
CN1CCN(c2cc3c(cc2Cl)CCN3C(=O)Cc2ccc(NC(=O)Nc3cccc4ccccc34)cc2)CC1 [TCMDC-139472]	-2.627
CC(=O)Nc1ccc(OCCN(CC(C)C)c2ccc(C(F)(F)F)c(C#N)c2)c(Cl)c1 [TCMDC-132793]	18.14
Oc1ccc(CN2CCC(NCc3cccc(C(F)(F)F)c3)CC2)cc1 [TCMDC-141655]	-19.37

Structure (SMILES)	% Inhibition [%]
CC(Sc1nc(-c2ccccc2)c(-c2ccccc2)o1)C(=O)NC1CC1 (stereo not shown) [TCMDC-125313]	34.01
CC(C)(C)c1ccc(CNC(=O)c2ccc(-c3nc4ccc(C(C)(C)C)cc4[nH]3)cc2)cc1 [TCMDC-140455]	76.42
Cc1n[nH]c(C)c1C1CCN(CC2CCC(NC(=O)/C=C/c3ccc(Cl)c(Cl)c3)CC2)CC1 (stereo not drawn) [TCMDC-139624]	34.25
Cn1c(NC(=O)c2ccc(CNC(=O)c3ccc(O)c(-c4ccc(Cl)c(Cl)c4)c3)cc2)nc2ccccc21 [TCMDC-140881]	-6.168
COc1ccc(C2C(C(=O)Nc3ccc(C)cc3Br)c3ccccc3C(=O)N2C)cc1 (stereo not shown) [TCMDC-123597]	-11.57
COc1cc(OC)nc(C(Sc2ccc(NC(=O)c3cccs3)cc2)c2ccccc2)n1 (stereo not shown) [TCMDC-124257]	44.54
Cc1ccc(-n2c(C)cc(C(=O)CN3C(=O)NC(Cc4ccccc4)C3=O)c2C)cc1 (stereo not shown) [TCMDC-123563]	-21.41
O=[N+]([O-])c1ccc(Nc2nc(N/N=C/c3cccc(O)c3)nc(N3CCCC3)n2)cc1 [TCMDC-123855]	36.76
COc1cccc(NC(=O)CSc2nc(-c3ccccc3Cl)ns2)c1 [TCMDC-123544]	62.62
COC(=O)c1cccc(CNCc2cccc(-c3cccc(-c4nc5cccc(C)c5[nH]4)c3)c2)c1.O=C(O)C(F)(F)F [TCMDC-132946]	7.725
Cc1ccc(NCc2cccc(F)c2)cc1S(=O)(=O)N[C@@H]1CCN(C#N)C1 [TCMDC-134125]	-7.553
CCC(CN1C(=O)C(c2ccccc2)(c2ccccc2)N=C1N)c1ccccc1 (stereo not drawn) [TCMDC-136879]	66.04
COC(=O)c1ccc(CC(C)NCC(O)c2cccc(C(F)(F)F)c2)c(OC)c1 (stereo not shown) [TCMDC-131469]	14.6
Cc1ccc(/C=C/C(=O)NCCCCCN2CCN(C(=O)Nc3ccc(Cl)c(C(F)(F)F)c3)CC2)cc1 [TCMDC-136099]	10.82
COc1cccc(CNC(=O)c2ccnc(-c3ccc(CNCCOc4ccccc4)cc3)c2)c1 [TCMDC-134501]	1.442
OC(CNCCCCCCNCC(O)c1ccc(Cl)c(Cl)c1)c1ccc(Cl)c(Cl)c1 (stereo not drawn) [TCMDC-141987]	99.2
c1cc(Nc2nc(-c3ccc(-c4csc(Nc5ccncc5)n4)cc3)cs2)ccn1 [TCMDC-139725]	127.3
Cc1ccc(CNC(=O)c2cc3c(=O)n4cccc(C)c4nc3n(CCN3CCOCC3)c2=N)cc1 [TCMDC-125405]	11.13
Fc1ccc2[nH]c(-c3ccccc3)nc2c1CN1CCC(N2CCCC2)CC1 [TCMDC-136310]	4.53
O=S(=O)(Nc1cccc(CCN2CCC(N3CCCCC3)CC2)c1)c1cccc(C(F)(F)F)c1 [TCMDC-134086]	60.6
CC(C)CCN1CCCN(Cc2ccc(C(=O)NCc3ccc(Cl)cc3)cc2)CC1 [TCMDC-136452]	-12.3
N#Cc1ccc(-c2ccc(C(=O)NCCCCN3CCC(c4ccc5c(c4OCC(N)=O)CCCC5)CC3)cc2)cc1 [TCMDC-138803]	73.12
O=C(NC1CC1)c1ccc(N2CCC(Cc3ccccc3)CC2)c([N+](=O)[O-])c1 [TCMDC-123724]	45.67

Structure (SMILES)	% Inhibition [%]
C[C@@H](NC(=O)c1nn(-c2ccc(Cl)cc2)c(=O)c2ccccc12)C(C)(C)C [TCMDC-124772]	-4.584
CC(C)C1=CC(=NOS(=O)(=O)c2ccccc2)C=C(C(C)C)C1=O [TCMDC-124172]	-30.75
Cc1cccc2[nH]c(-c3ccc(-c4cccc(NC(=O)C(=O)c5cccn5C)c4)cc3)nc12 [TCMDC-136907]	90.5
OC(COc1ccccc1-c1nc2ccccc2o1)CN1CCCN(CCc2ccccc2)CC1 (stereo not shown) [TCMDC-141430]	28.2
CCOc1ccc(C(C)NC(=O)Nc2ccccc2)cc1OCC (stereo not shown) [TCMDC-123556]	52.41
Cc1ccc(-c2nc(NC(=O)Nc3ccc(C(F)(F)F)cc3)sc2C)cc1Cl [TCMDC-125584]	10.27
O=C(Nc1ccc(Cn2nc(Cl)c(N3CCCNCC3)cc2=O)cc1)c1ccc(-c2ccccc2)cc1 [TCMDC-141693]	29.71
O=C(Cc1cnc[nH]1)Nc1cccc(-c2ccc(-c3nc4ccc(C(F)(F)F)cc4[nH]3)cc2)c1 [TCMDC-136952]	-24.24
CCCCCCN1CCC(NCc2ccc(OCCN3CCCC3)cc2)CC1 [TCMDC-141663]	42.97
NC(N)=NN=Cc1ccc2ccc3ccccc3c2c1 [TCMDC-137902]	101.6
CC(NCC(O)Cn1c2ccccc2c2ccccc21)c1ccccc1 (stereo not shown) [TCMDC-124073]	13.55
CC(=O)Nc1nc(C(=O)Nc2cccc(-c3cccc(-c4nc5ccc(F)cc5[nH]4)c3)c2)cs1 [TCMDC-137124]	18.32
Cc1ccccc1C1CCN(C2CCC(NC(=O)/C=C/c3c(F)ccc(F)c3F)CC2)CC1 (stereo not drawn) [TCMDC-133512]	-94.66
COc1ccc(OCCCON2C(N)=NC(N)=NC2(C)C)cc1 [TCMDC-131727]	-17.37
COc1cccc(CNC[C@@H](O)[C@H](Cc2ccccc2)NC(=O)c2cc(OC(C)C)cc(N3CCCCS3(=O)=O)c2)c1 [TCMDC-134522]	-6.565
O=S(=O)(Nc1cccc(CCN2CCC(N3CCCCC3)CC2)c1)c1cccc2cccnc12 [TCMDC-134074]	50.45
COc1ccc(NC(=O)C2c3ccccc3C(=O)N(C3CCCC3)C2c2cccs2)cc1OC (stereo not drawn) [TCMDC-124695]	88.1
CN(C)CCCNc1ncnc2c1[nH]c1ccc(Br)cc12 [TCMDC-124583]	-18.04
Cc1cccc2nc(-c3ccc(-c4ccc(CN5CCN(c6ccc(C#N)cn6)CC5)cc4)s3)[nH]c12.O=C(O)C(F)(F)F [TCMDC-133116]	1.839
O=C(Nc1cccc(OC2CCN(Cc3ccccc3)CC2)c1)c1ccc([N+](=O)[O-])cc1 [TCMDC-139543]	0.689
CNc1nc(NN=Cc2ccccc2Cl)nc(Nc2cccc(C(F)(F)F)c2)n1 [TCMDC-124188]	-11.55

Source: PMC4552634, “A New Set of Chemical Starting Points with Plasmodium falciparum Transmission-Blocking Potential for Antimalarial Drug Discovery” (PLoS ONE, 2015)
